According to PubChem BioAssay (Tox21):
A number with no mark means an inactive call. Results filed as inconclusive are left out. A call without a number means that no potency is given here. Active and inactive are the calls of the source. Unless noted, the call rests on the fitted dose curve; in most records, active means well fitted curve in the direction sought with a large enough effect in the repeat runs; inconclusive means weak or mixed curves; inactive means no such curve, though single readings can be large; an effect the other way counts as inactive or inconclusive.

Key:
[1] = target: Progesterone receptor (Homo sapiens) (UniProt P06401); assay: qHTS assay to identify small molecule agonists of the progesterone receptor (PR) signaling pathway (AID 1346784; calls by dose curve; further: nearly all actives have a fitted effect of over 30% in size)
How it was run: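 PR-UAS-bla HEK 293T cells carrying a UAS-driven beta-lactamase reporter were seeded in medium with 2% charcoal-stripped FBS, preincubated 6 hr at 37C, then exposed to compounds in DMSO for 16 hr; agonism was read by LiveBLAzer B/G FRET fluorescence.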

[2] = target: Progesterone receptor (Homo sapiens) (UniProt P06401); assay: qHTS assay to identify small molecule antagonists of the progesterone receptor (PR) signaling pathway (AID 1346795; active means well fitted inhibition curve with a large enough effect in the signal ratio in the repeat runs, not every such curve was filed as active; the % refers to the signal ratio; further: potency means the concentration at half of the fitted maximal effect)
How it was run: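 PR-UAS-bla HEK293T cells carrying a UAS-driven beta-lactamase reporter were plated in medium with 2% charcoal-stripped FBS and rested 6 hr at 37C. Compounds were added with 1 nM R5020 (final) for 16 hr, then FRET substrate loaded 2 hr at room temperature.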

[3] = qHTS assay to identify small molecule antagonists of the progesterone receptor (PR) signaling pathway - cell viability counter screen (AID 1346798); further: series mostly up to about 92 µM; nearly all actives have a fitted effect of over 50% in size
How it was run: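 PR-UAS-bla HEK293T cells in medium with 2% charcoal-stripped FBS were treated with compounds plus R5020 for 16 hr at 37C. Cell viability was then read by CellTiter-Glo luminescence after 30 min at room temperature in the same wells.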

[4] = qHTS assay to identify small molecule agonists of the progesterone receptor (PR) signaling pathway - cell viability counter screen (AID 1346799; calls by dose curve; further: nearly all actives have a fitted effect of over 45% in size)
How it was run: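 PR-UAS-bla HEK293T cells, 3,000 per well in medium with 2% charcoal-stripped FBS, were preincubated 6 hr at 37C, then exposed to compounds for 16 hr; viability was read as CellTiter-Glo luminescence after 30 min at room temperature.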

[5] = qHTS assay to identify small molecule antagonists of the TGF-beta/Smad signaling pathway - cell viability counter screen (AID 1346824); further: nearly all actives have a fitted effect of over 50% in size
How it was run: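 SBE-bla HEK 293T cells were plated overnight at 37 C, then given compounds in DMSO plus TGF-beta1 (added as 0.25 ng/mL solution) for 5 hr. After the bla read, CellTiter-Glo was added to the same wells and luminescence read after 30 min at room temperature.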

[6] = qHTS assay to identify small molecule agonists of the TGF-beta/Smad signaling pathway - cell viability counter screen (AID 1346829); further: top concentration of the series differs between compounds; nearly all actives have a fitted effect of over 45% in size
How it was run: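 CellTiter-Glo luminescence readout; SBE-bla HEK 293T cells, overnight plating, compound 5 hr at 37 C/5% CO2, then bla substrate 2 hr RT, then CellTiter-Glo 30 min RT.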

[7] = Human pregnane X receptor (PXR) small molecule agonists, qHTS cell viability counter screen (AID 1346977); further: nearly all actives have a fitted effect of over 50% in size
How it was run: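 PXR-Luc HepG2 cells in medium with 5% charcoal-stripped FBS were pre-incubated 5hr, then exposed to compounds for 24hr at 37C. Viability was read in the same wells by CellTiter-Fluor fluorescence, reagent added after 23hr with a 1hr incubation.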

[8] = Caspase-3/7 induction in HepG2 cells by small molecules, qHTS assay (AID 1346978); further: nearly all actives have a fitted effect of over 15% in size
How it was run: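 Wild-type HepG2 cells (2,000/well) were settled 5 h at 37 C, 5% CO2, then exposed to compounds in DMSO for 17 h. Caspase-3/7 activity was read by luminescence 30 min after adding Caspase-Glo 3/7 reagent at room temperature.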

[9] = Caspase-3/7 induction in CHO-K1 cells by small molecules, qHTS cell viability counter screen (AID 1346979); further: nearly all actives have a fitted effect of over 35% in size
How it was run: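 Wild-type CHO-K1 cells were seeded at 1,500 per well, rested 5hr at 37 C, then exposed to compounds in DMSO. After 16hr, CellTiter-Fluor reagent was added and fluorescence read 1hr later as the viability measure.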

[10] = Caspase-3/7 induction in CHO-K1 cells by small molecules, qHTS assay (AID 1346980); further: nearly all actives have a fitted effect of over 15% in size
How it was run: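 Wild-type cells were seeded at 1,500 per well and settled 5 hr at 37 C, 5% CO2, then exposed to DMSO-dissolved compounds for 17 hr. Caspase-Glo 3/7 reagent was added, and luminescence was read after 30min at room temperature.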

[11] = Caspase-3/7 induction in HepG2 cells by small molecules, qHTS cell viability counter screen (AID 1346981); further: series mostly up to about 92 µM; nearly all actives have a fitted effect of over 30% in size
How it was run: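 Treatment of HepG2 cells with DMSO-delivered compounds ran 16 hr at 37 C following a 5-hr pre-incubation of 2,000 cells/well. CellTiter-Fluor fluorescence, read after 1 hr, served as the viability measure in a qHTS format.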

[12] = target: Nuclear receptor subfamily 1 group I member 2 (Homo sapiens) (UniProt O75469); assay: Human pregnane X receptor (PXR) small molecule agonists, qHTS assay (AID 1346982); further: nearly all actives have a fitted effect of over 35% in size; further: potency means the concentration at half of the fitted maximal effect
How it was run: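 Stable HepG2 line reporting PXR-mediated CYP3A4 expression via luciferase. Treatment: 24 hr with compounds in DMSO at 37 C. Detection: ONE-Glo luminescence.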

[13] = target: Thyrotropin-releasing hormone receptor (Homo sapiens) (UniProt P34981); assay: qHTS assay to identify small molecule antagonists of the thyrotropin-releasing hormone receptor (TRHR) signaling pathway (AID 1346877; active means well fitted inhibition curve with a large enough effect in the repeat runs, not every such curve was filed as active; further: series mostly up to about 51 µM)
How it was run: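 Overnight-plated (18 h, 37 °C) HEK293 cells expressing TRHR were dye-loaded 2 h, treated with compound, then stimulated with TRH at 1 nM final. Fluorescence intensity was captured every second for 3 min.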

[14] = target: Cytochrome P450 2D6 (Homo sapiens) (UniProt P10635); assay: Cytochrome P450 Family 2 Subfamily D Member 6 (CYP2D6) small molecule antagonists: luciferase reporter qHTS assay (AID 1671196); further: nearly all actives have a fitted effect of over 50% in size; further: potency means the concentration at half of the fitted maximal effect
How it was run: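 Chemicals tested for interference with CYP2D6 activity; proluciferin substrate, NADPH regeneration, 1 h at room temperature, luminescent detection.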

[15] = target: Cytochrome P450 2C19 (Homo sapiens) (UniProt P33261); assay: Cytochrome P450 Family 2 Subfamily C Member 19 (CYP2C19) small molecule antagonists: luciferase reporter qHTS assay (AID 1671197); further: nearly all actives have a fitted effect of over 65% in size; further: potency means the concentration at half of the fitted maximal effect
How it was run: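 Enzyme-substrate mix with proluciferin substrate (P450-Glo CYP2C19 system) preincubated with compounds 10 min at room temperature; NADPH regeneration solution added, 37C for 1 h; detection reagent stops reaction, luminescence read after 20 min. Ketoconazole positive control.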

[16] = target: Thyrotropin-releasing hormone receptor (Homo sapiens) (UniProt P34981); assay: qHTS assay to identify small molecule agonists of the thyrotropin-releasing hormone receptor (TRHR) signaling pathway (AID 1346891; calls by dose curve; further: series mostly up to about 58 µM)
How it was run: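 TRHR-expressing HEK293 cells were plated 18 h at 37 °C/5% CO2, loaded with calcium dye 2 h at 37 °C, then given compound in DMSO; fluorescence was read kinetically for 3 min at 1 s intervals.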

[17] = qHTS assay to identify small molecule agonists of the TGF-beta/Smad signaling pathway (AID 1346859; active means well fitted activation curve with a large enough effect in the signal ratio in the repeat runs, not every such curve was filed as active; the % refers to the signal ratio; further: series mostly up to about 77 µM)
How it was run: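 HEK 293T cells stably carrying a beta-lactamase reporter driven by the Smad binding element were seeded overnight, exposed to DMSO-dissolved compounds for 5 hr at 37 C, 5% CO2, then loaded with FRET substrate for 2 hr at room temperature.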

[18] = target: Nuclear receptor subfamily 1 group I member 2 (Rattus norvegicus) (UniProt Q9R1A7); assay: Rat pregnane X receptor (rPXR) activation by small molecules, qHTS assay (AID 1346983); settings: rPXR luciferase reporter cells, One-Glo luminescence, 24 h; hits give high values; further: nearly all actives have a fitted effect of over 20% in size
How it was run: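 Cell-based rPXR luciferase reporter assay, 2,000 cells per well, rested 5hr at 37 C before compound addition in DMSO, then 24 hr at 37 C. One-Glo reagent was added and luminescence read after 30 min at room temperature.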

[19] = target: Nuclear receptor subfamily 1 group I member 2 (Homo sapiens) (UniProt O75469); assay: CYP3A4 induction through human pregnane X receptor (PXR) by small molecules, qHTS assay (AID 1346984); further: nearly all actives have a fitted effect of over 40% in size
How it was run: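 After 24 h at 37C with compound, DPX-2 cells (HepG2, co-transfected PXR response element and CYP3A4 promoter-luciferase) got 3uM final P450-Glo Luciferin-IPA for 3 h; One-Glo luminescence followed.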

[20] = target: Nuclear receptor subfamily 1 group I member 2 (Homo sapiens) (UniProt O75469); assay: Human pregnane X receptor (PXR) activation by small molecules, qHTS assay (AID 1346985); further: nearly all actives have a fitted effect of over 40% in size
How it was run: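 DPX-2 cells (HepG2 co-transfected with a PXR response element and a CYP3A4-promoter luciferase construct) were seeded at 2,000 per well, rested 5 hr at 37C, then exposed to DMSO-dissolved compounds for 24 hr. Activation was read as luciferase luminescence.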

Chain of Nuclear receptor subfamily 1 group I member 2 (Rattus norvegicus) (Q9R1A7 whole entry, looked up): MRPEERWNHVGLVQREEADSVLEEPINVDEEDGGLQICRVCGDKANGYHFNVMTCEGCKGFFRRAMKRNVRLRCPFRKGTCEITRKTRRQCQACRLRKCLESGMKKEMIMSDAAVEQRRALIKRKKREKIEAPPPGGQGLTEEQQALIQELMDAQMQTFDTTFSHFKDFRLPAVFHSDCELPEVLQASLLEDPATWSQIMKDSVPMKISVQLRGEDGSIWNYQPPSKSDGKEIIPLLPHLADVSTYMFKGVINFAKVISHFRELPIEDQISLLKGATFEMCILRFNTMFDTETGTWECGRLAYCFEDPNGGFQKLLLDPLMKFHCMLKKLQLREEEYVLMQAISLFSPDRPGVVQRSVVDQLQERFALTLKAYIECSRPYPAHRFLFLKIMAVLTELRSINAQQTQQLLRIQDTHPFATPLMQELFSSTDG
Chain of Nuclear receptor subfamily 1 group I member 2 (Homo sapiens) (O75469 whole entry, looked up): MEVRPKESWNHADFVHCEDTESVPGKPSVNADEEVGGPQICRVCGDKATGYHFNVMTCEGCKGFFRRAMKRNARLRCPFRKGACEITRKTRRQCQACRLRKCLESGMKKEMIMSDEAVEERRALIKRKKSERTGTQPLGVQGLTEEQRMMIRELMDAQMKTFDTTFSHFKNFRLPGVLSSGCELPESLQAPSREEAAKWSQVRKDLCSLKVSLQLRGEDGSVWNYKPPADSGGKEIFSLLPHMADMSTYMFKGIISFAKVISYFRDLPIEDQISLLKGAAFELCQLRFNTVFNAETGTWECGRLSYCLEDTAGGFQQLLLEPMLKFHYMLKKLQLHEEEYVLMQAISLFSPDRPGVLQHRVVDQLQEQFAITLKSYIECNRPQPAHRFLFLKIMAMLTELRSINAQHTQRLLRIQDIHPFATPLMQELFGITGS
Chain of Cytochrome P450 2C19 (Homo sapiens) (P33261 whole entry, looked up): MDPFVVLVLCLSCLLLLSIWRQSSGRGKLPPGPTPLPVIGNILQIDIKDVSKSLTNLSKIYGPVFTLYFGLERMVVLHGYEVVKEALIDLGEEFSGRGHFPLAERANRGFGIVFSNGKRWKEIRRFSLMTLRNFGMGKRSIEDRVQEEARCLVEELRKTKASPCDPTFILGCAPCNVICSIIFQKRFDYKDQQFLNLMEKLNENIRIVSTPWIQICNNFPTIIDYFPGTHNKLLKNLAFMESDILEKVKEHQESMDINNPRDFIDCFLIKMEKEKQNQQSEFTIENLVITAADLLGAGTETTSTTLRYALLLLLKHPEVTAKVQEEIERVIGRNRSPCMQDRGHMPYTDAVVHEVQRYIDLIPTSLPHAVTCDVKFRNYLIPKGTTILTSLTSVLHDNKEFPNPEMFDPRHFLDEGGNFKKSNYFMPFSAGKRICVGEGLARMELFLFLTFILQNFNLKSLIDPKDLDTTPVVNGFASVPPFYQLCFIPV
Chain of Progesterone receptor (Homo sapiens) (P06401 whole entry, looked up): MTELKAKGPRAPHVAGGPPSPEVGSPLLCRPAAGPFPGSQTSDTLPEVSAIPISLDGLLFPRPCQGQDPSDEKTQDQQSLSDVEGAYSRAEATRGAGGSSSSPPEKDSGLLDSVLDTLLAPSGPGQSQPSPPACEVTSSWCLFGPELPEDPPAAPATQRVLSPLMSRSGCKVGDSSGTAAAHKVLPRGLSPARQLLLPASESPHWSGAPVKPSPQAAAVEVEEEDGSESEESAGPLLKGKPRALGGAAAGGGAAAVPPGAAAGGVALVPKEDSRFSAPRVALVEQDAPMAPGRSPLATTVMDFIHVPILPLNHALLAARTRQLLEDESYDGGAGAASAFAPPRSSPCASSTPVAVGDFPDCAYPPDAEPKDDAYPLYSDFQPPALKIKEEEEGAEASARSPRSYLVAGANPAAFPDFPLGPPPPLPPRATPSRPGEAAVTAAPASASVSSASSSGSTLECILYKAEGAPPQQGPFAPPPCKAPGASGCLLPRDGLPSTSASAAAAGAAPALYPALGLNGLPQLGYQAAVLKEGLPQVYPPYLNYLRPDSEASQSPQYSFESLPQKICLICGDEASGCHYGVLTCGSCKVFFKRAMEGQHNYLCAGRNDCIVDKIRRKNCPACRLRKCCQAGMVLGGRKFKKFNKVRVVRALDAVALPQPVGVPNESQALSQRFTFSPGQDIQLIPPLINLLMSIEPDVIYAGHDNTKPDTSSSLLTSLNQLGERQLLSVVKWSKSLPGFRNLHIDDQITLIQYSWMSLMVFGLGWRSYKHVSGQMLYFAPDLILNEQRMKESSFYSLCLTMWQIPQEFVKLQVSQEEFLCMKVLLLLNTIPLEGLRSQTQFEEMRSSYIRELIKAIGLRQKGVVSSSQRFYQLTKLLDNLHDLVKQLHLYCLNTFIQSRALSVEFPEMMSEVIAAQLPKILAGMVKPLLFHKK
Chain of Cytochrome P450 2D6 (Homo sapiens) (P10635 whole entry, looked up): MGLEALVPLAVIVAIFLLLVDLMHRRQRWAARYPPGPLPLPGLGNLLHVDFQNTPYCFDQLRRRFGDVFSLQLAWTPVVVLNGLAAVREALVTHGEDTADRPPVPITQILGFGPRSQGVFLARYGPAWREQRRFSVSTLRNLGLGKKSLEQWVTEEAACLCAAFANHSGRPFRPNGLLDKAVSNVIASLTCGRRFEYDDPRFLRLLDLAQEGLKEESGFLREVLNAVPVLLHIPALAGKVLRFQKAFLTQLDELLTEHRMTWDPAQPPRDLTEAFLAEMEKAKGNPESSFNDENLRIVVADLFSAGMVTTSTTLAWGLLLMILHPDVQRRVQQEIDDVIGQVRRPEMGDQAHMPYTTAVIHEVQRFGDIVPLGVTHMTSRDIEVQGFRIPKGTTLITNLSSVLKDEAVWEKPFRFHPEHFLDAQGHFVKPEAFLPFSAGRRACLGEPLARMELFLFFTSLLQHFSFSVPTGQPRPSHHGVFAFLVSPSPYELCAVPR
Chain of Thyrotropin-releasing hormone receptor (Homo sapiens) (P34981 whole entry, looked up): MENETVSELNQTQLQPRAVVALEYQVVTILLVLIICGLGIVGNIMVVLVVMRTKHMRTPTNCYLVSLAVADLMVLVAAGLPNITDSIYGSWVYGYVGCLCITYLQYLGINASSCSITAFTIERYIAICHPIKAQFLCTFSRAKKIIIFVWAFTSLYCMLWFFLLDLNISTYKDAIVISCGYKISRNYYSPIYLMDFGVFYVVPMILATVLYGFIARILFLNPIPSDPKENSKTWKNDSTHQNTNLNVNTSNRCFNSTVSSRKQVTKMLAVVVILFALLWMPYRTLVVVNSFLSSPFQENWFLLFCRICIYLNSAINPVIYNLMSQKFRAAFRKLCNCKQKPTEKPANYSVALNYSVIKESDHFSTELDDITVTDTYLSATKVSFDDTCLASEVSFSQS

Row | Structure (SMILES) | Potency [1] | Potency [2] | Potency [3] | Potency [4] | Potency [5] | Potency [6] | Potency [7] | Potency [8] | Potency [9] | Potency [10] | Potency [11] | Potency [12] | Potency [13] | Potency [14] | Potency [15] | outcome [16] | Potency [17] | max activation [18] [%] | Potency [19] | Potency [20]
1 | CC(C)(C)NSc1nc2ccccc2s1 | inactive | inactive | inactive | inactive | inactive | inactive | inactive | inactive | inactive | inactive | inactive | 49.4 µM (active) | – | – | – | – | – | – | – | –
2 | c1cnccn1 | inactive | inactive | inactive | inactive | inactive | inactive | inactive | inactive | inactive | inactive | inactive | inactive | inactive | inactive | inactive | – | – | – | – | –
3 | CCC(CC)C(C)CCOC(C)=O (stereo unspecified) | inactive | inactive | inactive | inactive | inactive | inactive | inactive | inactive | inactive | inactive | inactive | inactive | inactive | inactive | inactive | inactive | – | – | – | –
4 | CCCCC(CC)CN1CN(CC(CC)CCCC)CC(C)(N)C1 (stereo unspecified) | inactive | inactive | inactive | – | inactive | inactive | inactive | inactive | inactive | inactive | inactive | 21.1 µM (active) | inactive | 0.309 µM (active) | – | inactive | inactive | -2.15 | inactive | inactive
5 | CCCCCC(C)OC(=O)COc1ccc(Cl)c2cccnc12 (stereo unspecified) | inactive | 54.5 µM (active) | inactive | inactive | inactive | inactive | inactive | inactive | – | inactive | inactive | 24.3 µM (active) | inactive | inactive | 7.96 µM (active) | inactive | – | – | – | –
6 | Nc1nc2c(ncn2COCCO)c(=O)[nH]1 | inactive | inactive | inactive | inactive | – | inactive | inactive | inactive | inactive | inactive | inactive | inactive | – | – | inactive | – | inactive | -0.779 | inactive | inactive
7 | CCCC(=O)OC(C)(C)Cc1ccccc1 | inactive | inactive | inactive | inactive | inactive | inactive | inactive | inactive | inactive | inactive | inactive | – | inactive | – | – | inactive | – | – | – | –
8 | O=c1[nH]c(=O)n([C@H]2C[C@H](O)[C@@H](CO)O2)cc1F | inactive | inactive | inactive | inactive | inactive | inactive | inactive | inactive | inactive | inactive | inactive | – | inactive | inactive | – | inactive | – | -2.43 | inactive | –
